Structures are written as SMILES. Unmarked numbers belong to inactive results. Records with an inconclusive call do not appear. Calls of active or inactive are those of the source. The call rests on the fitted dose curve; in most records, active means well fitted curve in the direction sought with a large enough effect in the repeat runs; inconclusive means weak or mixed curves; inactive means no such curve, though single readings can be large; an effect the other way counts as inactive or inconclusive.

Test [1] can be described thus: qHTS RealTime-Glo MT Cell Viability Assay in HEK293 cells - 32 hour (AID 1224868). Further: top concentration of the series differs between compounds; nearly all actives have a fitted effect of over 50% in size. The method in brief:
(§1)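 Nonlytic real-time viability readout: viable cells convert prosubstrate to NanoLuc substrate, giving luminescence proportional to live cell number. HEK293, 600 cells/well, compound added after 5 h, continuous culture at 37 C.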
Background: Quantitative high-throughput screening tests each substance at several concentrations.

Test [2] is described as follows: A CellTox Green Cytotoxicity Assay to monitor cytotoxicity in HEK293 cells - 0 hour (AID 1224869). Further: nearly all actives have a fitted effect of over 50% in size. The method in brief:
(§2)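 Dead-cell fluorescence measured kinetically: asymmetric cyanine dye, HEK293, 600 cells/well, 5 h settle, 23 nL cpd/DMSO, 37 C, reads 0–40 h every 8 h.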

The nature of test [3]: qHTS RealTime-Glo MT Cell Viability Assay in HepG2 cells - 40 hour (AID 1224870). Further: nearly all actives have a fitted effect of over 50% in size. The method in brief:
(§3)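 Real-time viability: cells seeded at 600 per well together with NanoLuc and cell-permeant prosubstrate, compounds added after 5 h incubation. Luminescence tracked at 0, 8, 16, 24, 32 and 40 h of exposure.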

Test [4] can be described thus: A CellTox Green Cytotoxicity Assay to monitor cytotoxicity in HEK293 cells - 40 hour (AID 1224871). Further: nearly all actives have a fitted effect of over 45% in size. The method, boiled down: as §2
The nature of test [5]: qHTS RealTime-Glo MT Cell Viability Assay in HEK293 cells - 16 hour (AID 1224872). Further: top concentration of the series differs between compounds; nearly all actives have a fitted effect of over 50% in size. The method, boiled down:
as §1

The nature of test [6]: qHTS RealTime-Glo MT Cell Viability Assay in HEK293 cells - 40 hour (AID 1224874). Further: nearly all actives have a fitted effect of over 50% in size. The settings on record: RealTime-Glo luminescence, stronger effect = lower value. The method in brief:
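600 HEK293 cells per well, dispensed already mixed with RealTime-Glo MT reagents. Compound dosing came 5 h later. The same wells were read for luminescence at 0, 8, 16, 24, 32 and 40 h of exposure at 37 C.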

Test [7] in a line: A CellTox Green Cytotoxicity Assay to monitor cytotoxicity in HEK293 cells - 24 hour (AID 1224875). Further: nearly all actives have a fitted effect of over 45% in size. Further: potency means the concentration at half of the fitted maximal effect. On activity change: series mostly up to about 77 µM. The method, boiled down:
as §2

Test [8] in a line: A CellTox Green Cytotoxicity Assay to monitor cytotoxicity in HepG2 cells - 16 hour (AID 1224876). Further: nearly all actives have a fitted effect of over 45% in size. Further: potency means the concentration at half of the fitted maximal effect. The method in brief:
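First, HepG2 cells (600/well) mixed with reagent were plated; second, after 5 h at 37 C they received compounds via pintool; third, fluorescence was measured at 0 h through 40 h at 8 h intervals.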

Test [9] in a line: qHTS RealTime-Glo MT Cell Viability Assay in HepG2 cells - 32 hour (AID 1224877). Further: nearly all actives have a fitted effect of over 55% in size. The method, boiled down: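 Luminescence read-out: viable HepG2 cells reduce a prosubstrate to a NanoLuc substrate, giving a signal proportional to live cell number. Reads taken at 0, 8, 16, 24, 32 and 40 h of compound exposure at 37 C.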
Test [10] can be described thus: qHTS RealTime-Glo MT Cell Viability Assay in HepG2 cells - 8 hour (AID 1224873). Further: nearly all actives have a fitted effect of over 55% in size. The method, boiled down: as §3
On the % scale 0 is the no-effect control and ±100 the full control effect.

Take `C[C@@H]1NC(=O)[C@@H](N)CNC(=O)[C@H](C2CCNC(N)=N2)NC(=O)/C(=C/NC(N)=O)NC(=O)[C@H](CNC(=O)C[C@@H](N)CCCN)NC1=O` (stereo partly specified): the activity change, negative = cytotoxic in [1] is 0.857% [at 0.29 µM]; in test [3], 3.51% [at 0.29 µM]; in test [9], 3.72% [at 0.29 µM]. In addition, the cytotoxicity in test [2] is 0.414% [at 0.29 µM]. Further, the cytotoxicity increase was 21.6% [at 0.29 µM] in [4] and -2.83% [at 0.29 µM] in test [8]. Further, the activity change, negative = cytotoxicity in [5] is 0.93% [at 0.29 µM]. Moreover, in [6], the max response is 0.0952%. Besides, the activity change in test [7] is 19.3% [at 0.29 µM, stronger effect = higher value].
Take `O=C(O)CCC(=O)Nc1ccc(S(=O)(=O)Nc2nccs2)cc1`: the call in [1], in test [2], in [3], in [5], in test [10] and in test [9] was inactive. The Potency result in test [4] and in test [7] was “inactive” in each case. Also, in test [6], the max response is 2.99%.
`CCCCCCC(=O)c1ccccc1`: the molecule was classed as inactive in test [1], in test [2], in [3] and in test [5]. Moreover, the Potency entry in [4], in test [7] and in [8] was “inactive” in each case. The max response in test [6] was -0.886%.
With `CCCCCCCCCCCCCC(=O)OCC`, the molecule was classed as inactive in test [1], in test [2], in [3], in [5] and in test [9]. For the same molecule, the Potency entry in test [4], in test [7] and in test [8] was “inactive” throughout. Besides, in [6], the max response was -1.33%.
For `COC(C)(C)CC(C)=O`, the molecule was called inactive in test [1], in test [2], in test [3] and in test [5]. Moreover, the Potency entry in test [4], in test [7] and in test [8] was “inactive” in each case. The max response in test [6] is 1.4%.
Consider `Cc1ccc(NC(N)=O)cc1`, for which the molecule was called inactive in test [1], in test [2], in test [3], in test [5] and in test [9]. The Potency result in test [4], in test [7] and in test [8] was “inactive” each time. Moreover, the max response in [6] is 11.1%.
Regarding `O=P(O)(O)C(O)(Cc1cccnc1)P(=O)(O)O`, the molecule was called inactive in [1], in test [2], in [3], in test [5] and in test [9]. The Potency result in test [4], in test [7] and in [8] was “inactive” each time. For the same molecule, in test [6], the max response was -1.75%.
Consider `Cc1cccc(N)n1`, for which the molecule was called inactive in test [1], in test [2], in [3], in test [5] and in test [9]. Moreover, the Potency entry in [4], in test [7] and in test [8] was “inactive” each time. For the same molecule, the max response in [6] was -4.06%.
Take `C[C@@H](CN1CC(=O)NC(=O)C1)N1CC(=O)NC(=O)C1`: the result in test [1], in [2], in [3], in test [5] and in test [9] was inactive. The Potency result in test [4], in [7] and in test [8] was “inactive” throughout. The max response in test [6] is -3.41%.
In the case of `CCCCN=C(N)N=C(N)N`, the outcome in [1], in test [2], in test [3], in test [5] and in test [9] was inactive. Also, the Potency result in test [4], in test [7] and in test [8] was “inactive” throughout. In addition, the max response in [6] was -14.6%.
For the molecule `Cc1cc(C)c(C)c(C)c1`, the molecule was called inactive in test [1], in test [2], in [3], in test [5] and in test [9]. The Potency result in test [4], in test [7] and in test [8] was “inactive” throughout. Besides, the max response in [6] was -10%.
For `COC(=O)N/N=C/c1c[n+]([O-])c2ccccc2[n+]1[O-]`, the outcome in test [1], in test [2], in test [3], in test [5], in test [10] and in [9] was inactive. For the same molecule, in test [6], the max response was 5.36%. Also, the Potency in test [7] is 21.3 µM (active); in test [8], 23.9 µM (active).
As to `CC/C=C\CCCCCCCCCCOC(C)=O`, the outcome in [1], in test [2], in test [3], in test [5] and in test [9] was inactive. Further, the Potency result in test [4], in test [7] and in test [8] was “inactive” in each case. For the same molecule, the max response in [6] is -0.318%.
`CCCCCC(CC)OC(=O)CCCOc1ccc(Cl)cc1Cl` (stereo unspecified): the result in [1], in [2], in test [3], in [5] and in test [9] was inactive. The Potency result in test [4], in test [7] and in test [8] was “inactive” throughout. In addition, the max response in test [6] is 2.48%.
Take `COc1cc(C(=O)NC2CCCNC2)cc(OC)c1OC` (stereo unspecified): the molecule was called inactive in [1], in [2] and in test [5]. Further, the Potency result in test [4], in test [7] and in [8] was “inactive” throughout. In addition, the max response in test [6] is 1.36%.
In the case of `CC/C=C\CCOC(=O)c1ccccc1`, the result in test [1], in [2], in test [3], in test [10] and in test [9] was inactive. Moreover, in test [6], the max response is -28.3%. The Potency entry in [7] and in test [8] was “inactive” each time.
Consider `O=C(OOC(=O)c1ccccc1)c1ccccc1`, for which the result in test [2], in test [3], in test [10] and in [9] was inactive. Besides, the Potency result in test [4], in [7] and in test [8] was “inactive” in each case.
On to `CC(C)C[P+](C)(CC(C)C)CC(C)C`, for which the molecule was called inactive in test [1], in test [2], in test [3], in test [5] and in test [9]. For the same molecule, the max response in test [6] is -17.7%. For the same molecule, in test [8], the Potency entry was “inactive”.
With `CC1(C)C(=O)C(C)(C)C1=O`, the outcome in [1], in test [2], in test [3], in test [5] and in test [9] was inactive. The Potency entry in test [4], in test [7] and in [8] was “inactive” in each case. Further, the max response in [6] was 6.04%.
Regarding `COC(=O)c1c(C)cc(O)c(C)c1O`, the outcome in test [2], in [3] and in test [10] was inactive. The Potency result in [4], in test [7] and in [8] was “inactive” in each case.
In the case of `CCC(C)c1nccnc1OC` (stereo unspecified), the outcome in [1], in [2], in test [3], in test [5] and in [9] was inactive. In addition, the Potency result in test [4], in [7] and in test [8] was “inactive” in each case. Besides, the max response in test [6] is 1.32%.
For the molecule `COc1ccc(Cl)cc1C`, the molecule was classed as inactive in [1], in test [2], in test [3], in test [10] and in test [9]. In addition, the Potency result in test [4], in test [7] and in [8] was “inactive” in each case.
Turning to `Cc1cc(C)c(N)c(Cl)c1`, the molecule was called inactive in [1], in test [2], in test [3], in test [5] and in [9]. For the same molecule, the Potency entry in [4], in [7] and in test [8] was “inactive” each time. In addition, the max response in test [6] is 2.65%.
For `CC(=O)Nc1ccc(OCCOCCOc2ccc(NC(C)=O)cc2)cc1`, the molecule was classed as inactive in test [1], in test [2], in [3], in [5] and in test [9]. Besides, the Potency result in test [4], in test [7] and in test [8] was “inactive” each time. The max response in test [6] is -1.67%.
Regarding `CCCCS`, the result in [1], in [2], in test [3], in test [5], in test [10] and in test [9] was inactive. In [6], the max response is 0.118%. Besides, the Potency entry in test [8] was “inactive”.

The values are drawn from PubChem BioAssay (Tox21).
